Assay [1] is described as follows: NCI Yeast Anticancer Drug Screen. Data for the rad50 strain (AID 155).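 Further: 0% = growth of vehicle-only cultures of the same strain.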 As to conditions: S. cerevisiae rad50 strain growth inhibition; at 50.0 µM; stronger effect = higher value. The method, boiled down: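 Cells are treated with compound, grown, and their growth is then scored against vehicle-only cultures of the same repair-deficient yeast strain.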
The nature of assay [2]: NCI Yeast Anticancer Drug Screen. Data for the mec2-1 strain (AID 157). As to conditions: S. cerevisiae mec2-1 strain, at 50.0 µM, stronger effect = higher value. In short, it runs like this:
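Cells of the genetically defined mec2-1 yeast strain are incubated with test compound. Inhibition of growth is calculated against vehicle-treated controls.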

Assay [3] can be described thus: NCI Yeast Anticancer Drug Screen. Data for the sgs1 mgt1 strain (AID 161).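 Further: 0% = growth of cultures given vehicle only.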 As to conditions: S. cerevisiae sgs1 mgt1 strain, at 50.0 µM, stronger effect = higher value. In short, it runs like this:
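Genetically altered yeast, compound exposure, growth inhibition relative to vehicle.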

A short description of assay [4]: NCI Yeast Anticancer Drug Screen. Data for the cln2 rad14 strain (AID 165).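 Further: 0% = growth equal to vehicle treated cultures.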 Conditions: S. cerevisiae cln2 rad14 strain, at 50.0 µM, stronger effect = higher value. The method, boiled down:
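The screen exposed genetically defined yeast (cln2 rad14) to test compounds and scored growth inhibition relative to vehicle-treated controls.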

Assay [5] in a line: NCI Yeast Anticancer Drug Screen. Data for the bub3 strain (AID 167). Conditions: S. cerevisiae bub3 mutant strain, at 50.0 µM, stronger effect = higher value. The method, boiled down:
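Part of a panel of yeast mutants defective in DNA damage repair or cell cycle regulation. Each strain is grown with compound, and inhibition is calculated relative to solvent-treated cultures.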

Assay [6] is described as follows: NCI Yeast Anticancer Drug Screen. Data for the mlh1 rad18 strain (AID 175). As to conditions: S. cerevisiae mlh1 rad18 strain growth inhibition; at 50.0 µM; stronger effect = higher value. The method, boiled down: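 Compound-treated yeast growth, normalised to vehicle controls. Strain bears defined DNA repair mutations.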

The panel holds about 79,000 compounds, 15% with a hit somewhere; the sample as a whole holds those more often. Unmarked numbers belong to inactive results. Active and inactive are the calls of the source. No stated cut-off is given here; in the data, active means growth inhibition above about 70%; inactive means the rest. Where a SMILES comes first, the peptide text is derived from it. The star is where a group is joined. Cbz = O=C(OCc1ccccc1)*

With `CC(Br)C(=O)n1c2ccccc2c2ccccc21` (centres undefined), the growth inhibition was 21.6% in assay [1]; 9.8% in assay [2]; 19.8% in assay [3]; -13.8% in assay [4]; 12.2% in assay [5]; 8.1% in assay [6].
Consider `O=C1Cc2ccccc2NC(c2ccccc2)C1S(=O)(=O)c1ccccc1` (centres undefined), for which the growth inhibition is 7.05% in assay [1]; 4.35% in assay [2]; 9.3% in assay [3]; -2.15% in assay [4]; -0.05% in assay [5]; 19.6% in assay [6].
For `CSc1ncc2c(n1)-c1ccccc1OC2N1CCOCC1` (centres undefined), the growth inhibition in assay [1] was -4.95%; in assay [2], 8.1%; in assay [3], -1.65%; in assay [4] it was -9.55%; in assay [5], -18.4%; in assay [6] it was 40.7%.
In the case of `Cc1cc2ccccc2nc1-c1ccncc1`, the growth inhibition in assay [1] is 3.45%; in assay [2], -3.15%; in assay [3] it was -7.35%; in assay [4], -44.6%; in assay [5] it was -6.75%; in assay [6], 1.2%.
Consider `NC(=O)c1cc(OCc2ccccc2)nc2nc(Cl)nc(N)c12`, for which the growth inhibition in assay [1] was -5.05%; in assay [2] it was 14.6%; in assay [3], 3.35%; in assay [4], -15.8%; in assay [5], -0.8%; in assay [6], 5.05%.
Take `C=CCOc1ccc(C2C(C(=O)OC)C(=O)CC(O)(c3ccccc3)C2C(=O)OC)cc1OC` (centres undefined): the growth inhibition is -63.2% in assay [1]; -24.6% in assay [2]; -14.9% in assay [3]; -13.2% in assay [4]; -0.9% in assay [5]; -19.7% in assay [6].
Regarding `CC(O)c1cccc(C(C)(C)O)c1Sc1c(C(C)(C)O)cccc1C(C)(C)O` (centres undefined), the growth inhibition in assay [1] is 13%; in assay [2] it was 7.8%; in assay [3], 10.1%; in assay [4], -0.75%; in assay [5], 6.25%; in assay [6] it was -14.6%.
For the molecule `CCCC(=O)C1=CC(C(C)C)CCC1C` (centres undefined), the growth inhibition in assay [1] is 12.6%; in assay [2], -4.4%; in assay [3], -4.05%; in assay [4], -12.2%; in assay [5], 1.15%; in assay [6], 1%.
As to `CCN(CC)CCOC(C)=O`, the growth inhibition in assay [1] is 8.25%; in assay [2], -15.7%; in assay [3], -19.4%; in assay [4], 0.7%; in assay [5] it was -11.1%; in assay [6] it was -26.3%.
With `CC#CC(O)(C(=O)OC1CCC2CCC1N2C)C1CCCC1` (centres undefined), the growth inhibition was -25.5% in assay [1]; -8.9% in assay [2]; -23.3% in assay [3]; 6.2% in assay [4]; -3.4% in assay [5]; -4.65% in assay [6].
For the molecule `CCOC(=O)/C(C#N)=C(O)\C(=C\c1ccc(Cl)cc1)NC(=O)c1ccc(NC(C)=O)cc1`, the growth inhibition in assay [1] is 8.9%; in assay [2], -0.3%; in assay [3], -17.4%; in assay [4] it was 9.2%; in assay [5], -8.1%; in assay [6], 5.65%.
With `CN(C)c1ccc([Si](c2ccc(N(C)C)cc2)c2ccc(N(C)C)cc2)cc1`, the growth inhibition is -18.5% in assay [1]; 3.65% in assay [2]; -19.1% in assay [3]; -28.8% in assay [4]; -1.1% in assay [5]; 23.4% in assay [6].
Consider `COc1ccc(C(=O)C(c2ccc(OCc3ccccc3)cc2)c2ccc(OCc3ccccc3)cc2)cc1`, for which the growth inhibition is 5.4% in assay [1]; -35.8% in assay [2]; -6.35% in assay [3]; 26.9% in assay [4]; -25.7% in assay [5]; -5.55% in assay [6].
On to `COC(=O)c1ccccc1C1CN=NC12Cc1c(C)ccc(C)c1C2=O` (centres undefined), for which the growth inhibition in assay [1] is 9.5%; in assay [2], 7%; in assay [3] it was 16.9%; in assay [4], 14.2%; in assay [5] it was 3.55%; in assay [6], 29.9%.
Regarding `O=c1c(-c2ccccc2)coc2ccccc12`, the growth inhibition was -9% in assay [1]; 1.45% in assay [2]; 8.15% in assay [3]; -52% in assay [4]; -14.3% in assay [5]; 0.15% in assay [6].
For `Clc1ccc(N=Cc2ccccc2)cn1`, the growth inhibition in assay [1] was -13.6%; in assay [2], 22.1%; in assay [3], 37%; in assay [4], -14.4%; in assay [5] it was 6.55%; in assay [6], 47.4%.
For `Cc1ccc2oc(=O)cc(CC(=O)O)c2c1`, the growth inhibition in assay [1] is -6%; in assay [2], -8.3%; in assay [3] it was -10.4%; in assay [4], 12.1%; in assay [5], -10.7%; in assay [6], -7.9%.
For `CN(C)c1ccc(/C=C(\C#N)c2nc(-c3cc4ccccc4oc3=O)cs2)cc1`, the growth inhibition in assay [1] is -2.45%; in assay [2], -13.6%; in assay [3], -23%; in assay [4] it was -4.3%; in assay [5] it was -35.7%; in assay [6], -63.2%.
Consider `Cn1c(=O)c2c(ncn2CCSS(=O)(=O)O)n(C)c1=O`, for which the growth inhibition in assay [1] was -20.7%; in assay [2], -17.1%; in assay [3] it was 12.2%; in assay [4], -11.9%; in assay [5], -12%; in assay [6], -28.9%.
In the case of `CCCCCC/C(=C\c1ccc(O)cc1)C(=O)O`, the growth inhibition was 17.6% in assay [1]; 36.1% in assay [2]; 32.8% in assay [3]; 47.9% in assay [4]; 39.6% in assay [5]; 41.8% in assay [6].
On to `O=C(CI)Nc1ccc(Cl)c(Cl)c1`, for which the growth inhibition in assay [1] was 99.7% (active); in assay [2] it was 99.3% (active); in assay [3] it was 99.8% (active); in assay [4] it was 99.6% (active); in assay [5], 99.8% (active); in assay [6] it was 99.7% (active).
Consider `COc1ccc(-c2cc(-c3ccncc3)[nH]c2-c2nccc3ccccc23)cc1`, for which the growth inhibition in assay [1] was 94.2% (active); in assay [2], 82.7% (active); in assay [3], 97.3% (active); in assay [4], 79.5% (active); in assay [5] it was 73.7% (active); in assay [6], 85% (active).
Turning to `CSc1nc(NC2OCC(OC(C)=O)C(OC(C)=O)C2OC(C)=O)c2c(n1)OCC2=O` (centres undefined), the growth inhibition in assay [1] was -17%; in assay [2], -21.6%; in assay [3] it was -21.6%; in assay [4], 6.1%; in assay [5], 13.4%; in assay [6], -10.5%.
`CC1(C)C[C@@H]2C1CCC1(C)CC2(O)CC[C@H]1O` (some centres undefined): the growth inhibition is -23.6% in assay [1]; -35% in assay [2]; -24.8% in assay [3]; 14.4% in assay [4]; 2.3% in assay [5]; -17.9% in assay [6].
Regarding `CC(O)/C=C/C(CCC(C)CO)C(C)C` (centres undefined), the growth inhibition was -17% in assay [1]; -27.6% in assay [2]; -26% in assay [3]; -10.2% in assay [4]; -25.9% in assay [5]; -16% in assay [6].
With `COc1cc(C=C2C(=O)OC(C)(C)OC2=O)cc(OC)c1OC`, the growth inhibition in assay [1] was 3.45%; in assay [2], -22.1%; in assay [3] it was -11.3%; in assay [4], 24.3%; in assay [5], -21.5%; in assay [6], 9.05%.
In the case of `Cc1ccc2c(c1-c1ccccc1)C(=O)OC2`, the growth inhibition in assay [1] is -5.4%; in assay [2], -3.05%; in assay [3] it was 2.15%; in assay [4] it was 5.35%; in assay [5] it was 6.25%; in assay [6] it was -3.3%.
`CC(=O)Oc1ccc2c(c1)oc1c3ccc(OC(C)=O)cc3n(C)c(=O)c21`: the growth inhibition in assay [1] is -20.1%; in assay [2] it was -44.8%; in assay [3], -16%; in assay [4], -4.3%; in assay [5], -7.95%; in assay [6], -23.4%.
Turning to `CCC(=O)OCC(OC(=O)CC)C(OC(=O)CC)C(OC(=O)CC)C(COC(=O)CC)OC(=O)CC` (centres undefined), the growth inhibition in assay [1] is -0.5%; in assay [2], 6.95%; in assay [3] it was -16.6%; in assay [4] it was -31.6%; in assay [5], 1.35%; in assay [6] it was -3.75%.
In the case of `CCOC(=O)CCCN(c1sc(C)c(-c2ccccc2)c1C(=O)OCC)S(=O)(=O)c1ccc(C)cc1`, the growth inhibition in assay [1] is -16.6%; in assay [2] it was -3.25%; in assay [3] it was -14.6%; in assay [4] it was -29.3%; in assay [5] it was -3.75%; in assay [6], 4.5%.
As for `CCNC(=S)NCC`, the growth inhibition in assay [1] is -11.2%; in assay [2] it was -28.8%; in assay [3], 20.6%; in assay [4], 6.7%; in assay [5] it was 0.4%; in assay [6], 17.5%.
On to `O=C(NNC(=O)c1ccc(Cl)cc1Cl)c1ccc2ccccc2c1`, for which the growth inhibition is 9.4% in assay [1]; -42% in assay [2]; -14.4% in assay [3]; 6% in assay [4]; -0.1% in assay [5]; -0.55% in assay [6].
Take `CC(NC(=O)OCc1ccccc1)C(=O)NC(CO)C(N)=O` (stereo not drawn) (Cbz-Ala-Ser-NH2; configuration not given here): the growth inhibition was 6.15% in assay [1]; -6.5% in assay [2]; -0.25% in assay [3]; 19.2% in assay [4]; 5.95% in assay [5]; 8.1% in assay [6].
Turning to `O=C(O)C(=Cc1ccnc2ccccc12)C(=O)O`, the growth inhibition is 7.75% in assay [1]; -13.7% in assay [2]; -35.8% in assay [3]; 15.7% in assay [4]; -52.2% in assay [5]; 3.5% in assay [6].
On to `O=C1c2ccccc2C2(c3ccccc3)C=NNC12c1ccccc1` (centres undefined), for which the growth inhibition is 21.5% in assay [1]; 6.9% in assay [2]; 18.2% in assay [3]; 4.4% in assay [4]; 55.5% in assay [5]; 25.1% in assay [6].
Regarding `CCOC(=O)C(=CNc1ccc(F)c(F)c1)C(=O)OCC`, the growth inhibition in assay [1] was -0.4%; in assay [2] it was 1.55%; in assay [3] it was -8.35%; in assay [4], -2.2%; in assay [5], 26.1%; in assay [6], -36%.
As to `NC(=O)NC(=O)OCC(F)(F)C(F)(F)C(F)(F)C(F)(F)C(F)(F)C(F)(F)C(F)(F)F`, the growth inhibition was 45.8% in assay [1]; 9.9% in assay [2]; 31.4% in assay [3]; 15.6% in assay [4]; -0.45% in assay [5]; 6.85% in assay [6].
As for `NNC(=O)CC(=O)Nc1ccccc1F`, the growth inhibition is -7.9% in assay [1]; -16.9% in assay [2]; -6.4% in assay [3]; 7.15% in assay [4]; 0.85% in assay [5]; -2.85% in assay [6].
As for `O=C(NCc1ccc(Cl)c(Cl)c1)Nc1ccccc1F`, the growth inhibition in assay [1] was 11%; in assay [2] it was 11.1%; in assay [3], 6.1%; in assay [4], 9.65%; in assay [5] it was 20.4%; in assay [6], 7.05%.

The values are drawn from PubChem BioAssay (NCI).
